Pf growth 48h: P. falciparum growth inhibition at 48 hours (one generation) | P. falciparum luciferase growth in erythrocytes, 48 h | Potency, µM (top dose mostly 28.7 µM), most hits filed as inhibitors | actives 5.9% (n = 310,000)
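A one-generation exposure of luciferase-tagged malaria parasites in RPMI 1640/Albumax erythrocyte culture, 37 C and 5% CO2. Inhibition is inferred from decreased luminescence after adding detection reagent.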
Sm TGR inh: S. mansoni TGR enzyme inhibition. actives 3% (n = 360,000). Potency, µM (series often up to 114 µM), hits mostly inhibitors. purified TGR, DTNB reduction, TNB absorbance 405 nm. Q962Y6; note: nearly all actives have a fitted effect of over 60% in size
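First, TGR (20 nM dispensed) and NADPH were mixed with compound. Second, a 15 min room-temperature incubation followed. Third, further NADPH and then DTNB were added to start the reaction. Finally, TNB absorbance was monitored kinetically.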
SARS PLP yeast: SARS-CoV PLP inhibition in yeast; S. cerevisiae expressing SARS-CoV PLpro, growth rescue; Potency, µM (highest dose often 32.9 µM), actives largely listed as activators; actives 0.19% (n = 330,000); calls by dose curve; note: nearly all actives have a fitted effect of over 55% in size
Pf growth 96h: P. falciparum growth inhibition at 96 hour, primary screen for plastid delayed-death inhibitors; P. falciparum luciferase reporter growth, 96 h; Potency, µM (doses to about 28.7 µM), actives largely listed as inhibitors; actives 6.9% (n = 320,000); AID 504834
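P. falciparum expressing integrated firefly luciferase grown in erythrocytes (2% hematocrit, 0.05% parasitemia final) with compounds for 96 hours at 37 C, 5% CO2. Growth inhibition read as loss of luminescence after adding luciferase detection reagent.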
A number is an active result; - = inactive; ? = inconclusive; . = not tested or not shown; [ ] = remark or other dose. The list is not random: actives were taken first. Their share in the collection is about 12%. Unless noted, calls come from the whole dose curve; as a rule, active = well fitted curve in the direction sought with a large enough effect; inconclusive = small, poorly fitted or top-dose-only effect, or another doubt; inactive = no such curve, though single readings can be large; an effect the other way counts as inactive or inconclusive.

SMILES | Pf growth 48h | Sm TGR inh | SARS PLP yeast | Pf growth 96h
OC[C@@H](O)C(O[C@@H]1O[C@@H](CO)[C@H](O)[C@H](O)[C@H]1O)[C@H](O)[C@@H](O)CO (stereo partly specified) | - | . | . | ?
CCn1c(C)[n+](Cc2ccccc2)c2ccc(Cl)cc21 | 7.38µM | - | - | -
NC1=NC2=C(CCCC2)C2(CCCCC2)S1 | 13µM | - | - | -
CCOC(=O)C1=C(CS(=O)(=O)c2ccc(F)cc2)NC(=O)NC1c1ccc(O)c(O)c1 (stereo unspecified) | - | - | ? | -
OC(CN1CCCCCC1)CN(c1ccccc1)c1ccccc1 (stereo unspecified) | ? | - | - | -
O=C(CSc1nc2c(oc3ccccc32)c(=O)n1-c1ccccc1)Nc1ccc(F)c(Cl)c1 | . | - | . | .
O=C(c1cn(Cc2ccccc2)nc1-c1cccnc1)N1CCc2ccccc2C1 | ? | - | - | 13µM
CC(C)(C)NC(=O)CN(C(=O)c1snc(C(=O)NC2CCCCC2)c1N)c1ccc(F)cc1 | 7.4µM | - | - | ?
CCCNC(=O)c1csc(Nc2cccc3ccccc23)n1 | 9.3µM | - | - | 6.6µM
COc1ccc2c(c1)c(C(=O)O)c(C)n2CCc1ccc(OC)c(OC)c1 | ? | - | - | -
COc1ccc(-c2nc(CSc3nc4ncccc4[nH]3)c(C)o2)cc1OC | . | - | . | .
COCCN(C(=O)c1cccc(N2C(=O)CCC2=O)c1)c1nc(-c2ccc([N+](=O)[O-])cc2)cs1 | ? | - | - | -
Cc1ccc(NC(=O)c2ccc(N3CCCC3=O)cc2)cc1S(=O)(=O)N1CCCCC1 | ? | - | - | 0.37µM
CCOC(=O)c1ccc(-n2c(CCC(=O)O)ccc2-c2ccccc2)cc1O | . | 18µM | . | .
CCOC(=O)c1c(C)oc2nc(C)nc(NCCCN3CCN(c4ccc(F)cc4)CC3)c12 | . | - | . | .
Cc1ccccc1-c1cc(C(=O)N/N=C/c2cccnc2)c2ccccc2n1 | 10µM | - | - | -
Cc1ccc(NC(=O)c2oc3ccc(S(=O)(=O)N4CCC5(CC4)OCCO5)cc3c2C)cc1C | 13µM | - | ? | ?
Nc1c(C(=O)NC2CC2)c2nc3ccccc3nc2n1-c1ccc2c(c1)OCO2 | - | - | - | ?
COC(=O)c1sccc1NC(=O)c1ccccc1[N+](=O)[O-] | - | - | - | 1.85µM
O=C(CCS(=O)(=O)c1cccc2nsnc12)NCc1ccccc1Cl | - | ? | - | 9.3µM
COC(=O)C1Cc2c([nH]c3ccccc23)C2(CCN(Cc3ccccc3)CC2)N1 (stereo unspecified) | -[0.00184 µM] | - | - | ?
CCCCCC(=O)OC(CN1CCCCC1)CN1CCCC1=O (stereo unspecified) | - | - | - | 10.4µM
C=CCN(CC=C)Cc1c(O)ccc2c(=O)c(-c3ccccc3)coc12 | ? | 13µM | - | -
CC(C)=CCC/C(C)=C/CC/C(C)=C/CC/C(C)=C/CC1=C(C)C(=O)c2ccccc2C1=O | 12µM | 32µM | - | 5.2µM
CCOc1ccc(CCNC(=O)C2=C(C)C(=O)OC23CCCCC3)cc1 | . | - | . | .
SMILES | Pf growth 48h | Sm TGR inh | SARS PLP yeast | Pf growth 96h
CCCCN(CCCC)CC(O)CN(c1cc([N+](=O)[O-])ccc1OC)S(=O)(=O)c1ccccc1 (stereo unspecified) | 13µM | - | - | ?
Cc1cc(C)c2c(c1)cc(C)c1nnc(SCC(=O)N3CCCc4ccccc43)n12 | - | - | - | 5.9µM
Cc1ccnc(NC(=O)c2ccc([N+](=O)[O-])s2)c1 | ? | - | - | 7.38µM
O=C(CNS(=O)(=O)c1ccc(Br)s1)Nc1ccc2c(c1)OCCO2 | ? | - | - | 13µM
O=C(CN1C(=O)NC2(CCCCCCC2)C1=O)Nc1ccc(Cl)cc1 | - | - | - | -
O=C(COCc1cc(-c2cccs2)on1)Nc1ccc(OC(F)(F)F)cc1 | . | - | . | .
CCOC(=O)N1CCN(C(=O)C2CCCN(c3ncnc4c3nc3n4CCCCC3)C2)CC1 (stereo unspecified) | - | - | - | ?
